# Assay outcomes deposited in PubChem BioAssay by several laboratories.
# 697 NFkB inh = inhibitors of the PMA/ionomycin-induced NF-kB reporter in 697 B cells; 697 B-cell NF-kB luciferase reporter, 16 h; inhibition, % at 4 µM; 0.33% of 330,000 active; in the data active means inhibition above about 35%
# Jurkat NFkB inh = lowers PMA/ionomycin-induced NF-kB signal in Jurkat cells; PMA/ionomycin-induced NF-kB luciferase reporter, luminescence; inhibition, % at 4 µM; 0.53% of 330,000 active; in the data active means inhibition above about 50%
# LMP1 NFkB inh = inhibitors of Epstein-Barr LMP1-induced NF-kappaB reporter; LMP1-induced NF-kappaB luciferase reporter cells, luminescence; inhibition, % at 12.5 µM; 0.69% of 350,000 active; AID 504558; in the data active means inhibition above about 41%; inconclusive means no clear call, values can overlap the other calls;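 further: 0% = neutral control wells and 100% = reference inhibitor control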
# Shn3 inh set2 = inhibitors of Schnurri-3 3'UTR reporter in osteoblasts; Clone20 osteoblast Shn3 3'UTR firefly luciferase, 24 h; inhibition, % at 12.5 µM; 0.52% of 360,000 active;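 active means mean inhibition of at least 75% with every replicate also reaching 75%; inconclusive means mean inhibition at least 75% but some replicate below; inactive means mean inhibition below 75%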;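 further: 0% = median of neutral control wells and 100% = pilot-screen positive control compound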
# Gli-Sufu antag = Gli-Sufu pathway antagonism. inhibition, % at 5 µM. Sufu-KO-LIGHT fibroblasts, Gli luciferase reporter luminescence. 0.74% of 340,000 active. AID 588413;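 active means inhibition above about 55%, limit read from the data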;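 further: 0% = DMSO-treated cells and 100% = wells with medium but no cells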
# MITF TRPM1 inh = MITF TRPM1 promoter inhibition in SK-MEL-5 cells; SK-MEL-5 TRPM1 promoter luciferase, 24 h; inhibition, % at 12.5 µM; 0.83% of 330,000 active;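 active means mean inhibition across replicates of 60% or more, whatever share of single replicates reaches that level; inconclusive means some that reach 60%, reason not given; inactive means mean inhibition across replicates below 60%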
# 697 NFkB conf = lowers PMA/ionomycin-induced NF-kB signal in 697 B cells | shares compounds with 697 NFkB inh | 35% of 2,000 active | inhibition, % at 4 µM | AID 449746 | 697 B-cell NF-kB luciferase, 16 h; in the data active means inhibition mostly above about 28%, no sharp cut-off; inactive means mostly below about 22%
# Gli-Sufu confirm = Gli-SUFU antagonism confirmation, single concentration. shares compounds with Gli-Sufu antag. inhibition, % at 5 µM. 40% of 2,500 active. Sufu-KO-LIGHT cells, Gli luciferase reporter, luminescence;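 active means mean inhibition at 5 µM reaching about 45%, limit read from the data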;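 further: plate controls were DMSO-treated cells for no effect and wells lacking cells for full effect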
# Gli cytotox = cytotoxic in Gli-SUFU antagonist counter-screen | shares compounds with Gli-Sufu antag | Sufu-KO-LIGHT cells cytotoxicity, ATP luminescence | cytotoxicity, % at 5 µM | 32% of 2,500 active | AID 651994;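 active means mean cytotoxicity at 5 µM above about 25%, limit read from the data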;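 further: cells exposed to compound overnight for roughly 16 to 18 hours; plate controls were DMSO wells with cells for no effect and medium without cells for full effect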
# Wnt3a counter = Wnt3a reporter inhibition counter-screen; shares compounds with Gli-Sufu antag; Wnt-LIGHT cells, Wnt3a-driven luciferase reporter, luminescence; inhibition, % at 6.25 µM; 20% of 2,500 active; AID 651995;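 active means mean inhibition above about 25%, limit read from the data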
# An asterisk follows results filed as active; ? = inconclusive; . = no result given. This is a sample that favours compounds with a hit; in the whole collection about 2.3% have one here.
SMILES,697 NFkB inh,Jurkat NFkB inh,LMP1 NFkB inh,Shn3 inh set2,Gli-Sufu antag,MITF TRPM1 inh,697 NFkB conf,Gli-Sufu confirm,Gli cytotox,Wnt3a counter
CC1CCN(c2c(NCc3ccc(C(=O)N4c5ccccc5CC4C)cc3)c(=O)c2=O)CC1 (stereo not drawn),43.4*,22.1,36.4,44.6,57.4*,23.6,39.0*,56.9*,0.3,-34.8
CCOC(=O)C1=C(O)C(=O)N(c2ccc(S(N)(=O)=O)cc2)C1c1ccc(Cl)cc1 (stereo not drawn),-5.4,-19.8,-15.4,12.1,-3.2,14.9,.,.,.,.
Fc1ccc2c(c1)C1OCCCC1C(c1ccccc1)N2 (stereo not drawn),4.4,9.8,4.1,0.7,22.2,14.2,.,.,.,.
CC(C)(C)c1ccc(-n2ncc3c2CCCC3NC(=O)C2(C(N)=O)CC2)cc1 (stereo not drawn),42.6*,45.7,-9.6,84.6,76.3*,10.1,83.3*,65.0*,30.0*,-10.3
CC(C)C(=O)N[C@H]1CCC2C3CC=C4C[C@@H](O)CC[C@]4(C)C3CC[C@@]21C (stereo partly drawn),-4.5,4.4,-2.5,-13.6,7.2,-1.3,.,.,.,.
CCCS(=O)(=O)Nc1cccc(-c2ccc3nnc(C)n3n2)c1,38.9*,9.3,6.3,-10.5,17.0,-3.0,38.5*,.,.,.
COc1cc(N)c(C(=O)c2nccc3cc(OC)c(OC)cc23)cc1OC,-6.2,-15.4,-19.2,14.9,8.8,-3.8,.,.,.,.
CC(C)(C)c1ccc(C(=O)NC(=S)Nc2ccc(N3CCOCC3)cc2)cc1,-334.3,-59.3,1.3,55.9,59.7*,12.6,12.6,51.8*,23.2,-72.5
Cc1nn(C)c(C)c1N1C(=O)c2cccc3c(N)ccc(c23)C1=O,.,.,0.7,-10.6,-3.1,-8.3,.,.,.,.
CCc1nnc2n1N=C(c1ccccc1)CS2,11.1,11.1,0.1,4.5,4.3,4.0,.,.,.,.
COc1ccc(/C=N/OCC(=O)NC(c2ccccc2)c2ccccc2)cc1OC,68.4*,43.5,24.6,81.2,53.6,20.9,38.5*,53.4*,31.0*,35.0*
CC(=O)N1CCN(c2ccc(NC(=O)C(c3ccccc3)c3ccccc3)cc2)CC1,-1.8,-2.7,0.6,9.7,-21.8,2.0,.,.,.,.
COc1cccc(NC(=O)CSc2nnc(-c3cc(C)n(-c4ccccc4)c3C)o2)c1,70.8*,-5.8,26.3,34.1,52.7,16.7,16.9,69.1*,9.6,76.1*
CCOc1ccc(-c2nc(CSCC(=O)NCC3CCCO3)c(C)o2)cc1 (stereo not drawn),87.9*,9.0,0.5,28.0,88.7*,12.8,19.5,88.5*,7.7,24.8
CCOc1ccc(-n2c(-c3ccccc3)c[n+]3c2CCCCC3)cc1,62.6*,17.4,22.2,?,86.2*,63.0*,63.8*,90.0*,25.4*,40.0*
COc1ccc(S(=O)(=O)NCc2cccnc2)cc1,6.4,21.3,10.6,9.9,2.5,13.8,.,.,.,.
O=C(NCc1n[nH]c(=S)n1-c1ccc(Br)cc1)c1ccc(S(=O)(=O)N2CCCCC2)cc1,4.7,-0.8,-4.4,-2.2,15.0,6.3,.,.,.,.
O=C1CCC2S/C(=C/Nc3ccc(C(F)(F)F)cc3)C(=O)N12 (stereo not drawn),81.4*,30.3,51.3*,56.6,57.5*,86.1*,49.0*,60.1*,2.5,105.9*
O=C(/C=C/c1ccc(Cl)cc1Cl)c1nc2ccccc2[nH]1,-3.4,-14.2,4.9,8.2,2.3,-4.2,.,.,.,.
Nc1c(Cl)cc(C2=NCCn3c2c2ccc([N+](=O)[O-])cc2[n+]3[O-])cc1Cl,-113.9,-11.0,-20.3,7.3,13.1,24.1,.,.,.,.
Cc1ccc(Nc2nc(N/N=C\c3ccc4c(c3)OCO4)nc(N3CCOCC3)n2)cc1,56.4*,-28.1,-68.2,65.5,56.0*,-30.7,42.0*,49.5*,35.0*,-75.3
O=C(Nc1cccc(S(=O)(=O)Nc2ccc(Cl)cc2)c1)c1ccc(Cl)nc1,56.9*,41.3,13.9,91.4*,68.5*,35.4,53.3*,64.1*,38.9*,23.4
O=S(=O)(NCc1ccncc1)c1ccc(Br)s1,51.2*,42.0,9.9,80.8,70.4*,19.6,44.8*,63.9*,44.1*,45.9*
Nc1ccc(-c2cc3ccccc3oc2=O)cc1,60.6*,-23.4,58.0*,76.6,61.5*,93.6*,48.2*,71.7*,9.4,103.0*
COc1ccc(-n2c(-c3ccc(Cl)cc3)c[n+]3c2CCc2ccccc2-3)cc1,56.2*,21.4,4.2,75.6,84.6*,45.2,91.6*,86.5*,28.2*,13.4
SMILES,697 NFkB inh,Jurkat NFkB inh,LMP1 NFkB inh,Shn3 inh set2,Gli-Sufu antag,MITF TRPM1 inh,697 NFkB conf,Gli-Sufu confirm,Gli cytotox,Wnt3a counter
CCCc1cc(=O)oc2c3c(c(Cl)cc12)OCN(CCCO)C3,10.4,-2.7,.,.,.,.,.,.,.,.
Cc1ccccc1C1NC(c2ccccc2C)C([N+](=O)[O-])C(C)(C)C1[N+](=O)[O-] (stereo not drawn),-9.0,10.3,14.6,23.0,54.0,-5.2,.,16.5,10.8,-16.2
c1cncc(Cc2cc3ccccc3[nH]2)c1,17.2,5.2,-8.6,-5.8,-1.8,11.3,.,.,.,.
O=C(CCCc1nc(-c2ccccc2Cl)no1)NC1CCCC1,74.4*,0.7,22.6,73.1,64.3*,76.4*,78.0*,57.2*,-1.3,93.0*
CC1CN(S(=O)(=O)c2ccc(C(=O)Nc3nc(-c4cc5ccccc5o4)cs3)cc2)CC(C)O1 (stereo not drawn),74.2*,42.7,21.3,86.5*,75.4*,9.1,51.4*,79.4*,23.7,30.1*
c1ccc(CCNc2ncnc3ccccc23)cc1,49.1*,37.3,-5.8,56.6,55.2*,-24.5,29.0*,57.6*,28.8*,24.4
COc1ccc(/C=N/NC(=O)C(C)Sc2ccccn2)cc1[N+](=O)[O-] (stereo not drawn),17.5,-3.5,4.5,-1.0,-5.9,8.5,.,.,.,.
CCNC(=S)N(CCc1cccc(C)c1)Cc1cc2cc(OC)c(OC)cc2[nH]c1=O,4.4,-12.7,6.5,-10.7,52.0,5.1,.,13.8,24.7,-21.6
COCCN(C(=O)COC(=O)c1c(C)nn(-c2ccccc2)c1C)c1c(N)n(Cc2ccccc2)c(=O)[nH]c1=O,.,.,-4.6,-17.2,.,.,.,.,.,.
Cc1cc(C)c(C#N)c(SCc2nnc(-c3ccccc3)o2)n1,-361.7,28.5,59.2*,60.0,70.0*,76.5*,-46.7,82.7*,34.7*,96.2*
Cn1c(=O)c2c(nc(NCCc3ccccc3)n2Cc2ccc(F)cc2)n(C)c1=O,3.1,-1.7,0.4,56.0,26.3,10.0,.,.,.,.
CN(C)c1ccc(C(=O)c2ccccc2)cc1,-21.5,-45.2,-19.8,-44.4,-81.6,-70.7,.,.,.,.
